A short description of test [1]: ATG_NFI_CIS: Attagene CIS-FACTORIAL HepG2 Assay for human Nuclear Factor I (NFI) (AID 2282989). As to conditions: HepG2 cis-regulatory reporter, NFI response element transcription; actives raise or lower the signal. The method in brief: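 After transient transfection of HepG2 with cis-promoter reporter constructs and 24 h dosing, RNA is reverse-transcribed, amplified, 6-FAM end-labelled and HpaI-digested before capillary analysis. Bidirectional curve fitting against DMSO.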

Test [2] has as its target Myc proto-oncogene protein (Homo sapiens) (UniProt P01106). The test is described as follows: ATG_Myc_CIS: Attagene CIS-FACTORIAL HepG2 Assay for human Myelocytomatosis (Myc) Proto-Oncogene Transcription Factor (AID 2282990). As to conditions: HepG2, Attagene cis-reporter transcription factor activity; actives raise or lower the signal. The method in brief: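 Fluorescence intensity of reporter-specific cDNA fragments, separated by capillary electrophoresis, gives the signal. Transfected HepG2 cells carrying cis-promoter reporter constructs are incubated with compound for 24 h; DMSO serves as baseline.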

Test [3] is described as follows: ATG_NF_kB_CIS: Attagene CIS-FACTORIAL HepG2 Assay for human Nuclear Factor Kappa B (NF-kB) (AID 2282991). As to conditions: HepG2 Attagene cis-factorial NF-kB reporter mRNA; actives raise or lower the signal. The method in brief:
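After 24 h compound incubation, transfected HepG2 cells yield total RNA; reporter cDNA is PCR-amplified, end-labelled with 6-FAM, HpaI-digested and analysed on a genetic analyser. Endogenous factor activity, DMSO-referenced bidirectional fit.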

Test [4] in a line: ATG_NRF2_ARE_CIS: Attagene CIS-FACTORIAL HepG2 Assay for human Nuclear Factor Erythroid 2 Related Factor 2 (NFR2) response to Antioxidant Response Elements (ARE) (AID 2282992). As to conditions: HepG2 Attagene ARE/NRF2 reporter, transcription factor activity; actives raise or lower the signal. The essentials:
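Cis-factorial assay: transfected HepG2 reporter library, 24 h dosing, mRNA readout via RT-PCR/CE; DMSO-referenced bidirectional analysis.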

Test [5] is described as follows: ATG_Oct_MLP_CIS: Attagene CIS-FACTORIAL HepG2 Assay for human Octamer-Binding Transcription Factor (Oct) (AID 2282993). As to conditions: HepG2 Attagene cis-factorial Oct reporter, mRNA; actives raise or lower the signal. The method in brief: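 Cells of the HepG2 line express promoter-controlled reporter sequences whose mRNA levels, after 24 h treatment, are measured by RT-PCR and capillary electrophoresis. Increases and decreases are scored relative to DMSO.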

Test [6] addresses Cellular tumor antigen p53 (Homo sapiens) (UniProt P04637). The test is described as follows: ATG_p53_CIS: Attagene CIS-FACTORIAL HepG2 Assay for human p53 Transcription Factor (AID 2282994). As to conditions: HepG2 p53 cis-element reporter, Attagene mRNA; actives raise or lower the signal. The method in brief:
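Using HepG2 hepatoma cells carrying cis-acting multiplexed reporters, mRNA induction is detected after a 24 h exposure. Gain- and loss-of-signal responses are fitted relative to DMSO-treated cells.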

For test [7], the target named is human Peroxisome Proliferator-activated Receptor alpha (PPARa), PPARA (gene 5465) (UniProt Q07869). The test is described as follows: ATG_PPARa_TRANS: Attagene TRANS-FACTORIAL HepG2 Assay for human Peroxisome Proliferator-activated Receptor alpha (PPARa) (AID 2283001; active = hit-call score of the fitted dose curve at least 0.9, where 1 is the maximum). The essentials:
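Measures transcriptional activity of an exogenous chimeric PPARa-Gal4 protein in transiently transfected HepG2 cells after 24 h dosing. Reporter mRNA quantified via RT-PCR and capillary electrophoresis; DMSO served as negative control.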

The target in test [8] is human Peroxisome Proliferator-activated Receptor delta (PPARd), PPARD (gene 5467) (UniProt Q03181). The test is described as follows: ATG_PPARd_TRANS: Attagene TRANS-FACTORIAL HepG2 Assay for human Peroxisome Proliferator-activated Receptor delta (PPARd) (AID 2283002; active = hit-call score of the fitted dose curve at least 0.9, where 1 is the maximum). The essentials:
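Fluorescence from capillary electrophoresis of labelled RT-PCR reporter fragments gives the signal; DMSO sets baseline. Cells: HepG2 transiently carrying GAL4-UAS reporter units plus chimeric nuclear receptor-Gal4 proteins, exposed to chemicals for 24 h.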

Test [9] deals with human Retinoic Acid Receptor gamma (RARg), RARG (gene 5916) (UniProt P13631). The test is described as follows: ATG_RARg_TRANS: Attagene TRANS-FACTORIAL HepG2 Assay for human Retinoic Acid Receptor gamma (RARg) (AID 2283009; active = hit-call score of the fitted dose curve at least 0.9, where 1 is the maximum). The method in brief:
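HepG2 cells transiently transfected with multiplexed reporter units expressing chimeric RARg-GAL4 and GAL4-UAS-driven reporters; 24 h compound exposure. Reporter mRNA quantified by RT-PCR with fluorescent labelling and capillary electrophoresis; gain-of-signal fitted relative to DMSO baseline.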

Test [10] has as its target human Retinoic Acid Receptor beta (RARb), RARB (gene 5915) (UniProt P10826). The test is described as follows: ATG_RARb_TRANS: Attagene TRANS-FACTORIAL HepG2 Assay for human Retinoic Acid Receptor beta (AID 2283004; active = hit-call score of the fitted dose curve at least 0.9, where 1 is the maximum). The essentials:
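HepG2 cells transiently transfected with multiplexed GAL4-UAS reporter units expressing chimeric NR–Gal4 fusions; 24 h compound exposure. Reporter mRNA quantified by RT-PCR, 6-FAM labelling, HpaI digestion and capillary electrophoresis; gain-of-signal fitted against DMSO baseline.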

Test [11] addresses Retinoic acid receptor alpha (Homo sapiens) (UniProt P10276). The test is described as follows: ATG_RARa_TRANS: Attagene TRANS-FACTORIAL HepG2 Assay for human Retinoic Acid Receptor alpha (RARa) (AID 2283005; active = hit-call score of the fitted dose curve at least 0.9, where 1 is the maximum). The essentials: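 HepG2 transiently transfected with multiplex GAL4-UAS reporter units including a human RARa–GAL4 chimera; 24 h compound exposure. Reporter mRNA quantified by RT-PCR, 6-FAM labeling and capillary electrophoresis; gain of signal versus DMSO.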

In test [12] the target is Nuclear receptor subfamily 1 group I member 2 (Homo sapiens) (UniProt O75469). The test is described as follows: ATG_PXR_TRANS: Attagene TRANS-FACTORIAL HepG2 Assay for human Pregnane X Receptor (PXR) (AID 2283008; active = hit-call score of the fitted dose curve at least 0.9, where 1 is the maximum). The essentials:
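Fluorescence intensity of FAM-labelled, HpaI-digested reporter amplicons, separated by capillary electrophoresis, quantifies induction. HepG2 cells with PXR-Gal4 trans-reporter system were exposed 24 h; DMSO defines baseline.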

Test [13] addresses human RAR-related Orphan Receptor beta (RORb), RORB (gene 6096) (UniProt Q92753). The test is described as follows: ATG_RORb_TRANS: Attagene TRANS-FACTORIAL HepG2 Assay for human RAR-related Orphan Receptor beta (RORb) (AID 2283010; active = hit-call score of the fitted dose curve at least 0.9, where 1 is the maximum). The method in brief: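 HepG2 cells were transiently transfected with multiplexed GAL4-UAS reporter units expressing chimeric nuclear receptor–GAL4 proteins, then dosed for 24 h. Reporter mRNA was quantified by RT-PCR with fluorescent labelling and capillary electrophoresis; gain of signal was fitted relative to DMSO.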

For test [14], the target named is Peroxisome proliferator-activated receptor gamma (Homo sapiens) (UniProt P37231). The test is described as follows: ATG_PPARg_TRANS: Attagene TRANS-FACTORIAL HepG2 Assay for human Peroxisome Proliferator-activated Receptor-gamma (PPARg) (AID 2283007; active = hit-call score of the fitted dose curve at least 0.9, where 1 is the maximum). The essentials:
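Liver-derived HepG2 cells expressing an exogenous NR-Gal4 chimera alongside GAL4-UAS reporter genes; 24 h exposure. Fluorescence of reporter RT-PCR products, separated by capillary electrophoresis, gives mRNA induction relative to DMSO.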

Each structure is given as a SMILES string. Inconclusive results are not listed. The source made the active and inactive calls. Rule for the calls, unless noted: active = hit-call score of the fitted dose curve at least 0.9, where 1 is the maximum; inactive = score below 0.9.

Data on twelve molecules can be found in PubChem BioAssay (EPA / NIEHS).

human Peroxisome Proliferator-activated Receptor alpha (PPARa), PPARA (gene 5465), sequence (Q07869 whole entry, looked up, the tested form may be a part): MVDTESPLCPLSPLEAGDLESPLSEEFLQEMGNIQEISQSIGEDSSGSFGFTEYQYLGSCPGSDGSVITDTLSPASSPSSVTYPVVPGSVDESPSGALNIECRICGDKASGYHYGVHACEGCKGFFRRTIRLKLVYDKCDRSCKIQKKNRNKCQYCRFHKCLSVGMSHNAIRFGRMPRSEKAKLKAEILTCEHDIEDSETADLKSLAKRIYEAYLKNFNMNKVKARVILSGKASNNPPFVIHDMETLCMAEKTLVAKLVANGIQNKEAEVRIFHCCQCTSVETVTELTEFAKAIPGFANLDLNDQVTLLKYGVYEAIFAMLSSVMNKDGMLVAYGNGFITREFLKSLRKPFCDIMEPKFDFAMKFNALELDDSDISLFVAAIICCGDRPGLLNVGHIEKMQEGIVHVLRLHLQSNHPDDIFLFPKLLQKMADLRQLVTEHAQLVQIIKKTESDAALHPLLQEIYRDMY
Cellular tumor antigen p53 (Homo sapiens), sequence (P04637 whole entry, looked up): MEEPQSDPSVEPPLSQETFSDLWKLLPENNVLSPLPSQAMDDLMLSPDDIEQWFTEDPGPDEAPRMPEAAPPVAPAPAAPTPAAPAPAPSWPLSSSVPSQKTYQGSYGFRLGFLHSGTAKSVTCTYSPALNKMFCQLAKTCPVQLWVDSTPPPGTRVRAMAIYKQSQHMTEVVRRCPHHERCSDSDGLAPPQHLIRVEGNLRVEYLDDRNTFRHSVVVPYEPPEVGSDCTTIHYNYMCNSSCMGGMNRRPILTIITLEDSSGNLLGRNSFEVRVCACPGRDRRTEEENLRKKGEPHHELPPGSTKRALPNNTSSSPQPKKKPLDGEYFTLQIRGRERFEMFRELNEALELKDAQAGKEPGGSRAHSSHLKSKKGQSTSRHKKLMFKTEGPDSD
Myc proto-oncogene protein (Homo sapiens), sequence (P01106 whole entry, looked up, the tested form may be a part): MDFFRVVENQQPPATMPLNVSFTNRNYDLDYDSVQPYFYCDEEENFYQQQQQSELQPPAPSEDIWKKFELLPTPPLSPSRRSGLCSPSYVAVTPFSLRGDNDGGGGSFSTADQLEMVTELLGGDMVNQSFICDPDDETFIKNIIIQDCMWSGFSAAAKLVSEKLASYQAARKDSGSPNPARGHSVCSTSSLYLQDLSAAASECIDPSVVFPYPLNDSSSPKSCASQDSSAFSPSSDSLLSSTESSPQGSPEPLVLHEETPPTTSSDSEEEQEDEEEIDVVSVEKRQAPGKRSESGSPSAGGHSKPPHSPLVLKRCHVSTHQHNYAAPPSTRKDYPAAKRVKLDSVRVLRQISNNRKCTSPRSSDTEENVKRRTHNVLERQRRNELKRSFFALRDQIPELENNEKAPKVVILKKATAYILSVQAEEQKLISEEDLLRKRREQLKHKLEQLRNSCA
Nuclear receptor subfamily 1 group I member 2 (Homo sapiens), sequence (O75469 whole entry, looked up, the tested form may be a part): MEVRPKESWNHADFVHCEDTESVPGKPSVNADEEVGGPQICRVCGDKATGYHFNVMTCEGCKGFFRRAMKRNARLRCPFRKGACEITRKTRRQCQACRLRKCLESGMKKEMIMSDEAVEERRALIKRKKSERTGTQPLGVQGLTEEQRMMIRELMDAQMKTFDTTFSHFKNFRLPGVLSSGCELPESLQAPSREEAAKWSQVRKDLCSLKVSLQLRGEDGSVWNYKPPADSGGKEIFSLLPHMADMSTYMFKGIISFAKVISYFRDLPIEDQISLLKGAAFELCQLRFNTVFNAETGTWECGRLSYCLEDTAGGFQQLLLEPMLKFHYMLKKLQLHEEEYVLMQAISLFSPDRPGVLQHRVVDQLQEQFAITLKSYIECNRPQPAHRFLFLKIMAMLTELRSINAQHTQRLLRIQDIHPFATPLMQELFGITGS
human Retinoic Acid Receptor gamma (RARg), RARG (gene 5916), sequence (P13631 whole entry, looked up, the tested form may be a part): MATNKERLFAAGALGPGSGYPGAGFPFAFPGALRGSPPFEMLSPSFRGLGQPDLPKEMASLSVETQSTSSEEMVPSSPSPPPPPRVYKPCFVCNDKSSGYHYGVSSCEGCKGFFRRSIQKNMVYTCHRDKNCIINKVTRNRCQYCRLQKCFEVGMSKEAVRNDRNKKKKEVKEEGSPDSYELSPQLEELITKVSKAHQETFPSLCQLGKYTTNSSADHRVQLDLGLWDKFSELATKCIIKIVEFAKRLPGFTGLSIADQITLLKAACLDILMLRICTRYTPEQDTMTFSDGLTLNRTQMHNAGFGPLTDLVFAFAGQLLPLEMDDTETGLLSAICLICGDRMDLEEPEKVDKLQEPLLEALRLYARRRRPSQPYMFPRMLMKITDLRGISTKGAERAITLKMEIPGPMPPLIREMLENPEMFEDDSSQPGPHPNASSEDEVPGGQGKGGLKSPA
Peroxisome proliferator-activated receptor gamma (Homo sapiens), sequence (P37231 whole entry, looked up, the tested form may be a part): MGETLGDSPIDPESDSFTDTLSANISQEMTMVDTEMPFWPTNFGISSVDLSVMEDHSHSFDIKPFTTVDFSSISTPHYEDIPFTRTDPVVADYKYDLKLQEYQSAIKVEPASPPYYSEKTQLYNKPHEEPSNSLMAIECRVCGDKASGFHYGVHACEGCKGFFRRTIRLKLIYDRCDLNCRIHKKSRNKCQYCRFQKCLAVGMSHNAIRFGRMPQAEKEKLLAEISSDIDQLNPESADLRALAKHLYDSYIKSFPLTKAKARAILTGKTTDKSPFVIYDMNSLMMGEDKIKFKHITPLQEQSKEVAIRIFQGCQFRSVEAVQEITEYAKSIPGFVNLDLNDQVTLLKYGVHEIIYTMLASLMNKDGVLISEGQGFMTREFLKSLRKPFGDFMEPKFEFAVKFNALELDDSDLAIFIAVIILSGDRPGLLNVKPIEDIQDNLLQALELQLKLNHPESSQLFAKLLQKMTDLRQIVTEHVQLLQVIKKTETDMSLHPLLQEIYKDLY
human Peroxisome Proliferator-activated Receptor delta (PPARd), PPARD (gene 5467), sequence (Q03181 whole entry, looked up, the tested form may be a part): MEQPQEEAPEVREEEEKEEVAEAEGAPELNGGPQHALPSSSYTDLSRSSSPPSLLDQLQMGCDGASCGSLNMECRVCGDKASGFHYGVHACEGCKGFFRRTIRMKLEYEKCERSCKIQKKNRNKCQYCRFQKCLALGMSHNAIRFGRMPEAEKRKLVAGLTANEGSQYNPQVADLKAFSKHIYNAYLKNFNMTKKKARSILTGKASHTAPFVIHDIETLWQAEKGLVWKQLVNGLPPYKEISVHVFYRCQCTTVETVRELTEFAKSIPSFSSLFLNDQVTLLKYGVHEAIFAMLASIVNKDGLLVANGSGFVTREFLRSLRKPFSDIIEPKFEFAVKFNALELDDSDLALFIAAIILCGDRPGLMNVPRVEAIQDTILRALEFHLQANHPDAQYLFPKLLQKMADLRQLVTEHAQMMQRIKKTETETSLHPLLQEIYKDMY
human RAR-related Orphan Receptor beta (RORb), RORB (gene 6096), sequence (Q92753 whole entry, looked up, the tested form may be a part): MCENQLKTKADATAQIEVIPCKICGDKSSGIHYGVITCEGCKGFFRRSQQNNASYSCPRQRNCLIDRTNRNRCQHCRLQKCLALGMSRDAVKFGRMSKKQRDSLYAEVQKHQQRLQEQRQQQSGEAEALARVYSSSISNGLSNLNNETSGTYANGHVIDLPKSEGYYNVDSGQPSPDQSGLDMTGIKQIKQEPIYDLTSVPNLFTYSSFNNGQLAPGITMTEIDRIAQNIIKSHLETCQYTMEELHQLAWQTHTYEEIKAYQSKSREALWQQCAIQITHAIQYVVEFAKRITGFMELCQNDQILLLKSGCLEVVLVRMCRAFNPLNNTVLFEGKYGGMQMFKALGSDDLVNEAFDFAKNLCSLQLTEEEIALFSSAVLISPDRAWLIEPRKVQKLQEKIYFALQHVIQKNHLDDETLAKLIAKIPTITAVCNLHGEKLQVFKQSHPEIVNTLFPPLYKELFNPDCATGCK
Retinoic acid receptor alpha (Homo sapiens), sequence (P10276 whole entry, looked up, the tested form may be a part): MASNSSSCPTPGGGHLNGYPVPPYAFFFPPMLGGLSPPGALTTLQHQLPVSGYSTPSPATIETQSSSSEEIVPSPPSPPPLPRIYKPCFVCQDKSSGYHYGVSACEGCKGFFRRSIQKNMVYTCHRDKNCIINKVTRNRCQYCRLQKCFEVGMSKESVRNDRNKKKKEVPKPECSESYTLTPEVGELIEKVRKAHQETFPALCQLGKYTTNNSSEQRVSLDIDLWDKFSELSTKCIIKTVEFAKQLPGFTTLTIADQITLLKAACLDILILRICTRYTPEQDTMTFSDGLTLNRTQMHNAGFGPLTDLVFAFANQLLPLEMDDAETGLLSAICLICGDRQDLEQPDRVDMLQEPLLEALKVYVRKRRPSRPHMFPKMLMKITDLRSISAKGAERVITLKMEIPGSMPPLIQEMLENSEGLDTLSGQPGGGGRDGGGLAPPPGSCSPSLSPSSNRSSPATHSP
human Retinoic Acid Receptor beta (RARb), RARB (gene 5915), sequence (P10826 whole entry, looked up, the tested form may be a part): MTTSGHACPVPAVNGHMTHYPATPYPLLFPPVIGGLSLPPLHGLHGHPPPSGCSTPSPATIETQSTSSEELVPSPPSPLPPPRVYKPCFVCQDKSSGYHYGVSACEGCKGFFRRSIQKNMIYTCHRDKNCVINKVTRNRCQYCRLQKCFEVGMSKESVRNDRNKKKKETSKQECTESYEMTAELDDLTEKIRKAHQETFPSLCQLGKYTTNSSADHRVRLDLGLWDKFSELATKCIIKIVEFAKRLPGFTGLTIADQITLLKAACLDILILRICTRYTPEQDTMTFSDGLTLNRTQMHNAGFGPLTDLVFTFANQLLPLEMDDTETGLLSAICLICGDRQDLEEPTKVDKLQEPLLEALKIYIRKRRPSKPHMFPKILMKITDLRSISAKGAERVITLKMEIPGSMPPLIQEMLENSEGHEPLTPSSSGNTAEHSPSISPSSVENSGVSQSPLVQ

Regarding `CN1C(=O)c2ccccc2C1=O`, the molecule was called inactive in test [1], in test [2], in [3], in test [4], in test [5] and in test [6]. The result in test [7], in test [8] and in [9] was inactive.

Regarding `Cc1ccc(S(N)(=O)=O)cc1`, the call in [1], in test [2], in test [3], in test [4], in test [5] and in test [6] was inactive. Besides, the call in test [7], in [10], in test [11], in test [12] and in test [9] was inactive.

Regarding `OCC(O)c1ccccc1` (centres undefined), the result in test [1], in [2], in test [3], in [4], in test [5] and in [6] was inactive. In addition, the result in test [7], in [8], in [12] and in test [13] was inactive.

Regarding `CCCCCCCC(=O)OCC(O)CO` (centres undefined), the molecule was classed as inactive in [1], in test [2], in [3], in test [4], in [5] and in [6]. In addition, the call in test [7], in [8], in test [14], in [12] and in test [9] was inactive.

In the case of `CCCCCCCCC=CCCCCCCCC1=NCCN1CCO`, the AC50 in [1] was 6.21 µM (active); in test [3], 26 µM (active); in test [6], 21 µM (active). The result in test [2], in test [4], in test [5], in test [7], in [8] and in test [14] was inactive. Besides, the molecule was classed as inactive in test [9] and in test [13].

As to `C=C(C)CNCC`, the call in test [1], in test [2], in [3], in test [4], in test [5] and in test [6] was inactive. In addition, the molecule was called inactive in [7], in [8] and in test [9]. Further, the AC50 in test [12] is 54.6 µM (active).

For `Cc1cc(=O)oc2cc(N(C)C)ccc12`, the outcome in test [1], in test [2], in test [3], in test [4], in test [6] and in test [7] was inactive. For the same molecule, the outcome in test [8], in [14] and in [12] was inactive. The AC50 in [5] was 57.4 µM (active).

In the case of `Clc1ccc(C(c2ccccc2Cl)C(Cl)Cl)cc1` (centres undefined), the AC50 is 34.7 µM (active) in [1]; 100 µM (active) in test [3]; 52 µM (active) in [4]; 26.7 µM (active) in test [5]; 1.92 µM (active) in [12]. Also, the outcome in [2], in test [6], in test [7], in test [8] and in [14] was inactive.

As for `COS(=O)(=O)O`, the result in [1], in [2], in [3], in test [4], in test [5] and in test [6] was inactive. The molecule was called inactive in [7] and in [12].

With `CCCCCCOC(=O)C(C)C`, the outcome in test [1], in test [2], in test [3], in test [4], in test [5] and in [6] was inactive. For the same molecule, the molecule was classed as inactive in [7] and in test [14].

Take `COC(C)(C)CCCC(C)CC=O` (centres undefined): the molecule was called inactive in test [1], in test [2], in test [3], in [4], in [5] and in test [6]. In addition, the molecule was classed as inactive in test [8] and in test [14].

`OCc1cccc(Oc2ccccc2)c1`: the molecule was classed as inactive in test [1], in test [2], in test [3], in test [4], in test [5] and in test [6]. Further, in [7], the molecule was classed as inactive. In test [14], the AC50 is 74.7 µM (active).
